In assay [1] the test system is Zika virus NS2B-NS3 protease. Description: Primary screen GU AMC qHTS for Zika virus inhibitors (AID 1347154).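 Further: 0% = no-inhibitor control and -100% = no-enzyme control; nearly all actives have a fitted effect of over 70% in size.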 A digest of the protocol:
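Unlinked Zika NS2B hydrophilic domain–NS3 protease complex at 25 nM in 10 mM Tris-HCl pH 8.0, 0.01% Tween 20, with an AMC peptide substrate. Fluorescence change (340/450 nm) over 15 min at room temperature, normalized to controls, fitted to 4-parameter Hill.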
A general note: qHTS replaces the single test concentration by a dilution series.

Assay [2] can be described thus: qHTS to identify inhibitors of the type 1 interferon - major histocompatibility complex class I in skeletal muscle: primary screen against the NCATS Mechanism Interrogation Plate v5.0 (MIPE) Libary (AID 1347411).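 Further: plate controls were vehicle for no effect and reference inhibitor for full effect; nearly all actives have a fitted effect of over 65% in size.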 The procedure, abridged:
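Luminescence from HiBiT-tagged endogenous HLA-B*08:01 served as the MHC class I read-out. CRISPR-engineered C25cl48 human myoblasts received 4.0 ng/ml IFN-beta plus compound for 24 hrs, with an 11-point, 1:3 series topping at 46 uM final.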

Assay [3] is described as follows: Primary qHTS for small molecule stabilizers of the endoplasmic reticulum resident proteome: Secreted ER Calcium Modulated Protein (SERCaMP) assay (AID 1508630). Further: on the % scale 0 is the no-effect control and ±100 the full control effect. A digest of the protocol: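 GLuc-SERCaMP-expressing SH-SY5Y cells, pretreated 16 h with compound, are challenged with thapsigargin to empty ER calcium stores; after 4 h, coelenterazine is added directly to the medium and luminescence is imaged.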

The nature of assay [4]: NCATS anti-infectives library activity on HEK293 viability as a counter-qHTS vs the C. elegans viability qHTS (AID 1745854). Further: on the % scale 0 is the no-effect control and ±100 the full control effect. A digest of the protocol: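 Compounds were acoustically plated (several concentrations, 1:5, final up to 41.7 uM), then 1500 HEK293 cells added per well and incubated 24 hr at 37C, 5% CO2. CellTiter-Glo was added and luminescence read after 10 min.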

The target in assay [5] is Glutathione peroxidase 1 (Homo sapiens) (UniProt P07203). Description: Primary qHTS Assay for Inhibitors of Recombinant Selenoprotein Glutathione Peroxidase 1 (GPX1) (AID 1845191). Further: nearly all actives have a fitted effect of over 65% in size. The procedure, abridged: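 GR-coupled assay: compounds preincubated 30 min at room temperature with GPX1, then reaction started with CHP; final 10 nM GPX1, 1 mM GSH, 0.5 mM CHP, 0.5 mM NADPH, 100 nM GR, 0.01% BSA, pH 7.5 Tris buffer. NADPH fluorescence (340/450 nm) read at 0 and 15 min.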
Chain of Glutathione peroxidase 1 (Homo sapiens) (P07203 whole entry, looked up): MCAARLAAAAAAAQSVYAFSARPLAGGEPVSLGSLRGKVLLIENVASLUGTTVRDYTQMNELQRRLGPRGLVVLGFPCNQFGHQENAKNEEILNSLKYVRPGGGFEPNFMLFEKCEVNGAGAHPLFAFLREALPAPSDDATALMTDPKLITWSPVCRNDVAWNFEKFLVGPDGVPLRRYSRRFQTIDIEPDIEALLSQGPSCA

Assay [6] deals with Phospholipid hydroperoxide glutathione peroxidase GPX4 (Homo sapiens) (UniProt P36969). Description: Primary qHTS Assay for Inhibitors of Recombinant Selenoprotein Glutathione Peroxidase 4 (GPX4) (AID 1845192). Further: nearly all actives have a fitted effect of over 65% in size. To be noted: outcome: dose series up to 50 µM unless noted. The procedure, abridged: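 GR-coupled assay: recombinant GPX4 preincubated 30 min with compound at room temperature; final 200 nM GPX4, 1 mM GSH, 0.5 mM cumene hydroperoxide, 0.5 mM NADPH, 100 nM GR, 0.01% BSA, pH 7.5 Tris. NADPH fluorescence (340/450 nm) read at 0 and 15 min.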
Chain of Phospholipid hydroperoxide glutathione peroxidase GPX4 (Homo sapiens) (P36969 whole entry, looked up): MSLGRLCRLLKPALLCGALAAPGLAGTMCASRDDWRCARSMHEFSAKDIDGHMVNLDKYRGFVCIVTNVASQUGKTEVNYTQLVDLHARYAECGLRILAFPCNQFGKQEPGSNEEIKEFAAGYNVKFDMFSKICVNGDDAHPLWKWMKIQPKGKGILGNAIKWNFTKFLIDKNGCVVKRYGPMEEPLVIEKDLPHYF

Assay [7] is described as follows: qHTS drug screen for cell cycle checkpoint inhibitors in PARPi-resistant BRCA-mutant ovarian cancer cell lines. (AID 1963452; calls by dose curve). To be noted: PEO1/OlaR viability, CellTiter-Glo luminescence, 96 h, stronger effect = lower value. The procedure, abridged: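 PEO1, PEO4 and PEO1/OlaR ovarian cancer cells, 600 per well, exposed 96 h at 37C to a dilution series. Viability read by CellTiter-Glo luminescence, normalized to DMSO and empty wells; activity summarized as Z-AUC.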

Results filed as inconclusive are left out. Active and inactive are the calls of the source. Unless noted, the call rests on the fitted dose curve; in most records, active means well fitted curve in the direction sought with a large enough effect; inconclusive means small, poorly fitted or top-dose-only effect, or another doubt; inactive means no such curve, though single readings can be large; an effect the other way counts as inactive or inconclusive.

Take `CCCC[C@@H](C=O)NC(=O)[C@H](CC(C)C)NC(=O)OCc1ccccc1`: the Potency entry in assay [1], in assay [2], in assay [3], in assay [5] and in assay [6] was “inactive” each time. Besides, the molecule was classed as inactive in assay [4]. Also, the Z-AUC in assay [7] was 1.25 (inactive); in assay [7] (measured here: PEO1 parental Z-AUC), 0.731; in assay [7] (measured here: PEO4 Z-AUC), 0.856.

On to `O=C1NN(C(=O)Nc2ccc(Br)cc2)C(c2ccccc2)C1c1ccccc1` (stereo not given), for which the Potency result in assay [1] was “inactive”.

The values above are taken from PubChem BioAssay (NCATS).
